Results on 42 sequences are retold here after PMC7819943, “Rice protein-binding microarrays: a tool to detect cis-acting elements near promoter regions in rice”.

Over roughly 68,000 sequences, “fluorescence intensity (a.u.)” has its median near 9,100; the highest 2% begin near 16,000. The list comes from a sample in which the highest values are over-represented; it also holds similar and randomly drawn sequences.

OsWRKY34, sequence (Q0JBA9 entry or part of it): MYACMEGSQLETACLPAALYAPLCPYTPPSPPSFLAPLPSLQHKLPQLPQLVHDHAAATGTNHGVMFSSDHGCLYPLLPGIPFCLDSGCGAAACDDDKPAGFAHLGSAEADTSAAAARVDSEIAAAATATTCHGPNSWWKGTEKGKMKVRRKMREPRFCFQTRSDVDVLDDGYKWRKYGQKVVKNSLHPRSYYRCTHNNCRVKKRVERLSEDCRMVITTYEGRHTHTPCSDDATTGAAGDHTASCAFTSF

The test has as its target OsWRKY34 (Oryza sativa, UniProt Q0JBA9 1-250). Kind of test: protein-binding microarray (RPBM); PBS, 2% BSA, 51.3 ng/ul salmon testes DNA, 50 uM zinc acetate, 200 nM TF, 25 C, 1 h; high values mean tight binding. As to conditions: protein: recombinant; tags: N-terminal polyhistidine and DsRed monomer fusion (pET32a); label: CyDye5-dUTP incorporated in the synthesized complementary strand; 3' TTTTT single-stranded linker to array surface; dsDNA, one strand shown. In short, it runs like this: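 An Axon 4000B scanner gave the binding signal as per-feature fluorescence intensity in arbitrary units. This followed washing of a custom Agilent array that had been incubated for 1 h at 25 °C with 200 nM protein in PBS, 2% BSA, salmon testes DNA and 50 µM zinc acetate. The proteins were transcription factors fused at the N-terminus to polyhistidine and DsRed, expressed in E. coli BL21-CodonPlus and purified on Ni–NTA.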
Take “TAATACTCCTACTATGGACTTGTTCTCCGTGTTGCTTATTCGGAGTCACCTAGTGCAG”: the binding signal was 10200 fluorescence intensity (a.u.).
The same measure for “TTGTCATCCTCGCCACCTCATTCTTTCTTTCTTTCATCTCCGGAGTCACCTAGTGCAG”: 12900 fluorescence intensity (a.u.).
On to “GTCCTTTACACTGATCCTGCACATCGCTCACTGTTTTCTTCGGAGTCACCTAGTGCAG”, for which the binding signal was 16800 fluorescence intensity (a.u.).
In the case of “GCTTTTGGCTGTGGTGGGTGCTTGTGGGTGGAGAGAGAGACGGAGTCACCTAGTGCAG” it was 19300 fluorescence intensity (a.u.).
For “CTTTCTGATCACCAACTCCGCTCCTTTTAATCGCAACTACCGGAGTCACCTAGTGCAG”, the binding signal is 9660 fluorescence intensity (a.u.).
With “CTGGCGAGCAGAGCAGGGGAGGGGAGGGGAGGGGATCGGGCGGAGTCACCTAGTGCAG”, the binding signal is 14200 fluorescence intensity (a.u.).
As for “CTGGGTGTTCAGATATATTACTAGAGGTCATACCATACAACGGAGTCACCTAGTGCAG”, the binding signal was 8130 fluorescence intensity (a.u.).
Turning to “GCGGTGGCGGTTGGGGTGGCGAGTGGGGAGGAGGAGGCGGCGGAGTCACCTAGTGCAG”, the binding signal was 18900 fluorescence intensity (a.u.).
As to “ATTTTCAAAATATTTGACACTGTTGACTTTTTAGTACATACGGAGTCACCTAGTGCAG”, the binding signal is 9840 fluorescence intensity (a.u.).
In the case of “CTTGGGCGTCTTGTGTTTGTGGGTGAGGTAGCCAGCTGCCCGGAGTCACCTAGTGCAG” it was 9910 fluorescence intensity (a.u.); in that of “TCCGTGACTATGCTTCTTCTTTTCTTTAATTTTCACCAGACGGAGTCACCTAGTGCAG”, 8750 fluorescence intensity (a.u.); in that of “ATTTTTTTTGTCAAACTGCCACGAAAGCGTCACGTTAATACGGAGTCACCTAGTGCAG”, 8240 fluorescence intensity (a.u.).
Consider “ATCATCACTCCATTGCCGCTGTATTTGTTGTCATCGTTTTCGGAGTCACCTAGTGCAG”, for which the binding signal is 11200 fluorescence intensity (a.u.).
For “TCTTTGTTATAATTATGGGGTTGGTTTTATTCGTTTTCGACGGAGTCACCTAGTGCAG”, the binding signal was 21900 fluorescence intensity (a.u.).
As to “TGCGTTTCCCGTCAGCCCTGTCACGCCGCCGCCGGTCGCCCGGAGTCACCTAGTGCAG”, the binding signal was 12000 fluorescence intensity (a.u.).
Turning to “ATTTCTAAATATTTGACGTCGTTGACTTTTTTAAACATGTCGGAGTCACCTAGTGCAG”, the binding signal was 26800 fluorescence intensity (a.u.).
As for “CTTTTTAATCAACGTTTGACCATTCGTCTTATTCAATTTTCGGAGTCACCTAGTGCAG”, the binding signal is 10900 fluorescence intensity (a.u.).
Take “TCTTCGCAACTCCAAACTTCCCGAGCATCTTATCTTTGCACGGAGTCACCTAGTGCAG”: the binding signal is 8990 fluorescence intensity (a.u.).
For the sequence “TCATTCATATTATTTATTATTTAGTTGTTTGACTTTTTTTCGGAGTCACCTAGTGCAG”, the binding signal is 9600 fluorescence intensity (a.u.).
For the sequence “TAAAACTAGTCATCCCTTCATTTTATATTATAAGTTGTTTCGGAGTCACCTAGTGCAG”, the binding signal was 8290 fluorescence intensity (a.u.).
As to “TAGTCCACCTTTTATTACCCAAGTTTCAATTTGGACCACCCGGAGTCACCTAGTGCAG”, the binding signal is 9740 fluorescence intensity (a.u.).
In the case of “GAGTTTTCCGTGTGGAGGGTGTGGATTTTTTCGTGTGTTCCGGAGTCACCTAGTGCAG” it was 15500 fluorescence intensity (a.u.); in that of “GTTTATTTGGGTTCTCTTATGTGTTGGTGTGTCGATGACCCGGAGTCACCTAGTGCAG”, 8940 fluorescence intensity (a.u.); in that of “TGTTGATTTTTTAAAATATGTTTGACCGTTCGTCTTATTCCGGAGTCACCTAGTGCAG”, 10700 fluorescence intensity (a.u.).
Regarding “CCCATCGCATCTTTCCCACTCGCCCCACGCCCGCACGTCTCGGAGTCACCTAGTGCAG”, the binding signal was 18800 fluorescence intensity (a.u.).
With “ATGATAGGTCCTGGACTCACAAGTTATTGAGAACGGCACGCGGAGTCACCTAGTGCAG”, the binding signal is 50900 fluorescence intensity (a.u.).
For “ACTCGCGATATGCTTGTAACTTGGTTTGGTATTCCATTCTCGGAGTCACCTAGTGCAG”, the binding signal is 9670 fluorescence intensity (a.u.).
For the sequence “GAACTAGTCCGCCTAATTGTTGGCTCTCTTATCTCTTCATCGGAGTCACCTAGTGCAG”, the binding signal is 12100 fluorescence intensity (a.u.).
In the case of “CCATCGCTGTCGCCAATTTATATTCTTTCTTAATCTCGACCGGAGTCACCTAGTGCAG”, the binding signal is 9220 fluorescence intensity (a.u.).
The same measure for “CGTTGTTTATCTTTTCTAATGCCATGTGTATATATGATTCCGGAGTCACCTAGTGCAG”: 10500 fluorescence intensity (a.u.); for “TAGTTGTTGTTGTTGTTATTTGTTAATTGGGCCTTGTTCACGGAGTCACCTAGTGCAG”: 12300 fluorescence intensity (a.u.).
With “CTTCTTCGATCTCCGGCAATCGCTCCATCGATCGGCGCTTCGGAGTCACCTAGTGCAG”, the binding signal is 8370 fluorescence intensity (a.u.).
In the case of “CTTCCCATGGCTTTTACTCTCCACTCGAAATCTCGTAACACGGAGTCACCTAGTGCAG” it was 11100 fluorescence intensity (a.u.); in that of “GACTCTTGCGATTCCCTCTGTTGAACTTGTTCGTTCTCCTCGGAGTCACCTAGTGCAG”, 10600 fluorescence intensity (a.u.); in that of “AAAAAAGTCAACCCATGTACACCGTCCGATCTCCATCCGACGGAGTCACCTAGTGCAG”, 8110 fluorescence intensity (a.u.).
The same measure for “GACTTTTTAGCATATGTTTGACCGTTCGTCTTATTCAAAACGGAGTCACCTAGTGCAG”: 10600 fluorescence intensity (a.u.); for “TCCCTTTTGAGTACCACTGCTGATATCTGGATGCCCGTCACGGAGTCACCTAGTGCAG”: 8080 fluorescence intensity (a.u.).
“GGGCTGTTATCTCTGATGTGTTTTCTGCCTCTCATGTCATCGGAGTCACCTAGTGCAG”: the binding signal is 17000 fluorescence intensity (a.u.).
As to “AGAGGGATGGGTGTTTGATTGGAGTGGGTTGGGAGCCATGCGGAGTCACCTAGTGCAG”, the binding signal is 9390 fluorescence intensity (a.u.).
As for “GGCTTCAGTATGAATTCTTACACAACCGTTGGTGTGCTACCGGAGTCACCTAGTGCAG”, the binding signal was 9250 fluorescence intensity (a.u.).
Turning to “TTCATGTCAGAATCCTATGTTTTTCCTATTCCTTTGTTTTCGGAGTCACCTAGTGCAG”, the binding signal was 11000 fluorescence intensity (a.u.).
In the case of “TGGGTTTTATTTTCCCATTCTTTCGAGCTATTTTGACGGACGGAGTCACCTAGTGCAG” it was 8220 fluorescence intensity (a.u.).
